# Compound activity deposited in PubChem by several laboratories.
# WT yeast gro inh: growth inhibition of WT yeast, mitochondrial fusion screen; inhibition, % at 10 µM; mitochondrial fusion phenotypic screen, WT strain; 190,000 tested, 2.1% active; AID 1362; in the data active = inhibition above about 58%; tested in S. cerevisiae
# Lmaj promast: inhibitors of Leishmania major promastigote growth; Leishmania major promastigotes, resazurin fluorescence viability; inhibition, % at 10 µM; 200,000 tested, 9% active; AID 1063; in the data active = inhibition above about 50%;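 also: promastigotes grown with compound for 44 hours at 28 °C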
# CHOP inh: blocks CHOP induction under ER stress. CHO-K1 CHOP-promoter luciferase, tunicamycin-induced, 15-18 h. AID 2732. inhibition, % at 10 µM. 220,000 tested, 3.8% active;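 active = compounds that reduced the stress-induced luciferase reporter signal by more than about 70% of percent inhibition, limit read from the data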;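 also: 0% = tunicamycin plus vehicle and 100% = wells without tunicamycin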
# Arbovirus anti: antivirals against arbovirus infection | arbovirus infection cell-based antiviral screen | AID 1251 | inhibition, % at 10 µM | 200,000 tested, 0.37% active; in the data active = inhibition above about 30%
# The depositor's hits bear a star; · = no result shown. An excerpt weighted towards active compounds, which were near 12% of everything screened.
SMILES,WT yeast gro inh,Lmaj promast,CHOP inh,Arbovirus anti
O=C(Nc1ccc(Oc2nnc(-c3ccccc3)c3ccccc23)cc1)c1ccccc1,29,77*,38,-4
CCN(CC)S(=O)(=O)c1ccc(-n2cnnn2)c(C)c1,14,-6,-24,2
Cc1cc(C(=O)CCl)c(C)n1-c1cccc([N+](=O)[O-])c1,30,101*,104*,-31
CCOc1ccc(S(=O)(=O)N/N=C2/CC(c3ccccc3)Oc3ccccc32)cc1 (stereo not given),39,50*,63,-11
Cc1cccc(N2CCN(C(=O)Cc3ccc(-n4c(=O)[nH]c5ccsc5c4=O)cc3)CC2C)c1 (stereo not given),2,56*,10,2
CNc1oc(Cc2cccc3ccccc23)nc1C#N,0,2,44,-4
CN1CCN(c2ccccc2NC(=O)c2ccc(N3CCCCC3)c([N+](=O)[O-])c2)CC1,5,17,12,-15
COc1ccc2c(c1)c(CC(=O)N1CCOCC1)c(C)n2C(=O)c1ccc(Cl)cc1,·,·,-8,·
Cc1ccc(CNC(=O)Cn2c([N+](=O)[O-])cnc2C)cc1,-6,-7,-2,9
O=C(N/N=C/c1cn(-c2ccccc2)nc1-c1cccs1)c1ccccc1F,42,12,27,-9
COc1cc2ncnc(NCCCN3CCOCC3)c2cc1OC,·,·,-9,·
Clc1ccc(-c2csc(N3CCOCC3)n2)cc1,5,-8,-8,9
COc1ccc(S(=O)(=O)c2c(N)n(Cc3ccco3)c3nc4ccccc4nc23)cc1,1,72*,23,-20
COc1ccc(-c2cc(=O)oc3cc(OCC(C)=O)ccc23)cc1,-13,64*,13,-6
CCOC(=O)CC(NC(=O)Cc1ccc(F)cc1)c1ccccc1Cl (stereo not given),11,34,-42,-8
COC(=O)C1=C(C)N(Cc2ccco2)C(=O)N[C@@H]1c1cccc(C(F)(F)F)c1,-8,21,11,32*
COC(=O)c1ccc(C)c(NS(=O)(=O)c2ccc(OC)c(OC)c2)c1,-9,100*,32,-1
O=C(NCCOc1ccccc1F)c1cc(F)c(F)cc1Cl,-12,-4,-14,-9
COc1cc(C(=O)O/N=C2/C=C(C)C(=O)C=C2C)cc(OC)c1OC,-23,93*,-55,1
Cc1[nH]c2ccccc2c1N=Nc1cc(C(=O)O)cc(C(=O)O)c1,2,-7,21,4
COC(=O)c1c(C)oc2ccc(OC(=O)c3cccs3)cc12,28,-2,86*,4
CC(OC(=O)CCN1C(=O)c2cccc([N+](=O)[O-])c2C1=O)C(=O)Nc1cc(Cl)cc(Cl)c1 (stereo not given),16,54*,82*,-1
Cc1ccc([N+](=O)[O-])cc1NC(=S)NC(=O)C(C)(C)C,9,2,19,8
COc1ccc(C(=O)Nc2nnc(-c3ccccc3)o2)cc1OC,-2,32,29,-15
CC[C@H](C)[C@H](NC(N)=O)C(=O)Nc1ccc(S(=O)(=O)NC(C)C)cc1,·,·,3,·
SMILES,WT yeast gro inh,Lmaj promast,CHOP inh,Arbovirus anti
O=S1(=O)CC2SC(=S)N(Cc3ccccc3)C2C1 (stereo not given),·,·,-6,·
CCCCCc1n[nH]c2c1CCCC2,·,·,11,·
CC(C)N(CCc1ccncc1)C(=S)Nc1cccc(Cl)c1,9,24,23,22
CC(C)COP(=O)(OCC(C)C)C(Nc1ccccc1)c1ccc(F)cc1 (stereo not given),22,93*,75*,-9
COc1ccc(C2SCCN2C(=S)Nc2cccc(Cl)c2)cc1 (stereo not given),29,80*,12,15
COc1ccc(NC(=O)CNC(=O)c2cccs2)cc1Cl,-12,1,0,1
CC(C)(C)OC(=O)N[C@@H](Cc1ccccc1)C(=O)NCC1CCC(C(=O)O)CC1 (stereo not given in full),·,·,25,·
COc1cc(NC(=O)N2CCNC2=O)cc(C(=O)Nc2cccc(C(F)(F)F)c2)c1,·,·,74*,·
COCCNC(=O)CSc1ccc(C)cc1,-12,-6,22,-8
Cc1oc(-c2cccc(F)c2)nc1CN(Cc1ccccc1)C[C@@H]1CCC(=O)N1,35,59*,2,8
Cn1c(=O)n(C)c2cc(NC(=O)CCl)ccc21,-15,27,-35,2
COc1cc(/C=C/C(=O)O)cc2c1OCCO2,2,1,-5,8
CCn1ncc(Br)c1C(=O)N(C)C12CC3CC(CC(C3)C1)C2,16,51*,87*,13
COc1ccc(C2C(C#N)=C3NC(=O)c4c(sc5c4CCCCC5)N3C3=C2C(=O)CC(C)(C)C3)cc1 (stereo not given),27,88*,31,-24
O=C(NCC1CCCO1)C(c1cccs1)N(Cc1cccs1)C(=O)c1ccc(-c2ccccc2)[nH]1 (stereo not given),44,99*,20,-27
Cc1nn2c(nc(N3CCCCC3)c3ccccc32)c1C=O,23,53*,25,-21
O=C(NC(=S)Nc1cc(-c2nc3ccccc3[nH]2)ccc1Cl)c1ccc2c(c1)OCO2,43,10,94*,-31
CC(C)OC(=O)c1cc(C(=O)c2cc(F)ccc2O)coc1=N,15,-2,40,10
CC(=O)c1cccc(CN2CCN(C(C)C)C(CCO)C2)c1 (stereo not given),-8,0,34,-2
CCCCN1CCc2[nH]c(=S)[nH]c(=O)c2C1,3,-2,1,1
COc1ccc(-c2nc(-c3ccc4c(c3)OCO4)[nH]c2-c2ccc(OC)cc2)cc1,57,90*,52,0
S=C(Nc1ccc(Cl)cc1)NC1CCCCC1,·,·,13,·
COC(=O)c1ccc(NC(=S)NC2CCCCC2)cc1,8,87*,-8,19
COc1ccc([N+](=O)[O-])cc1NC(=O)C(C)N(C)Cc1ccc(Br)cc1 (stereo not given),19,57*,70*,-7
O=C(NC(=S)N1CCN(c2ccc(Cl)cc2[N+](=O)[O-])CC1)c1cccs1,72,75*,-15,-38
SMILES,WT yeast gro inh,Lmaj promast,CHOP inh,Arbovirus anti
Cc1cccc2sc(N(CCCN(C)C)C(=O)c3sc4ccccc4c3Cl)nc12,88*,21,54,10
O=C(c1ccccc1)c1nn(-c2ccc(Cl)cc2)c(=O)cc1C(F)(F)F,1,34,90*,-39
O=C(COc1ccccc1F)NC12CC3CC(CC(C3)C1)C2,·,·,40,·
C=CCCCCCCCCC(=O)Nc1c[nH]c(=O)[nH]c1=O,·,93*,4,-5
Cc1ccc(N2C(=O)N(CC(=O)Nc3ccc(C)cc3C)C(=O)C2C)cc1 (stereo not given),-4,4,22,0
Nc1c(C(=O)Nc2ccc(Cl)c(Cl)c2)sc2nc(-c3cccnc3)ccc12,7,59*,-5,5
COc1ccc(C(=O)N2CCN(C3CCC(c4ccccc4)CC3)CC2)cc1OC (stereo not given),2,88*,11,13
Fc1ccc(C(c2nnnn2C2CCCC2)N2CCc3ccccc32)cc1 (stereo not given),38,3,5,-4
